# Assay results from PubChem BioAssay AID686978 (National Center for Advancing Translational Sciences (NCATS), 2013).
# Out of some 420,000 compounds screened, about 64,000 (15%) were called active. About 27% were inconclusive and are not listed. Only a sample is shown. Unmarked numbers belong to inactive results. Calls follow the shape of the dose curve; as a rule, active = well fitted inhibition curve with a large enough effect; inconclusive = small, poorly fitted or top-dose-only effect; inactive = flat fitted curve, though single readings scatter.
# Test: qHTS for Inhibitors of human tyrosyl-DNA phosphodiesterase 1 (TDP1): qHTS in cells in absence of CPT; also: nearly all actives have a fitted effect of over 55% in size
# Details: DT40 Tdp1-/- hTDP1 cells, no CPT, ATP luminescence, 48 h; activity change, negative = growth inhibition: at 46.2 µM (top of the series)
# Source text: Human tyrosyl-DNA phosphodiesterase 1 (TDP1) is a novel repair gene, and we propose to use it as a new target for anticancer drug development. TDP1 is not an essential protein, but under treatment with topoisomerase I poison (camptothecin: CPT), TDP1 works as a critical factor for cell survival. To directly identify novel TDP1 inhibitors active in a cellular environment, we have knocked-out the Tdp1 gene in chicken DT40 cells (Tdp1-/-) and generated a complemented counterpart cells that contains a stable transfection of the human TDP1 gene (Tdp1-/-;hTDP1 cells). For the primary screen, Tdp1-/-;hTDP1 cells will be exposed to small molecules in the presence or absence of CPT, and their growth kinetics will be evaluated after 48 hours by measuring ATP activity. […] The hit compounds will then be evaluated in the presence or absence of CPT using Tdp1-/- cells. […] In tertiary assays, biochemical gel-based assays will be used to assess whether the hit compounds specifically target TDP1.
# To this end, we have screened this cell line against the MLSMR in two primary screens. In one screen we add CPT and in the other we screen in the absence of CPT; this AID represents the screen where CPT was absent.
# NIH Chemical Genomics Center [NCGC]
# NIH Molecular Libraries Probe Centers Network [MLPCN]
# Assay Submitter (PI): Yves Pommier, NCI
# DT40-hTDP1 cells without 20 nM Camptothecin (add 20 microL of DMSO in 1 L of cell culture medium) were dispensed at 400 cells/5microL/well in tissue culture treated 1536-well white wall/solid bottom assay plates (Greiner Bio-One North America, NC, U.S.A.) using a Multidrop Combi 8 channel dispenser (Thermo Fisher, Waltham, MA, USA). 23 nL compounds and controls were transferred using the pin tool (Kalypsys, San Diego, CA, USA) to the assay plates. The assay plates were then incubated at 37 masculineC for a minimum 48 hr. Three microL of Cell Titer Glo solution was added to the plates and incubated at RT in dark for 30 min. Luminescence was read using ViewLux (Perkin Elmer) with 1 sec exposure slow speed, high gain and 2x binning.
# % is scaled to controls: 0 for no effect and ±100 for the full control effect; potency is read from the fitted curve at half-maximal effect.
Compound,"activity change, negative = growth inhibition [%]",Potency
CC(OC(=O)CN1C(=O)c2ccccc2C1=O)C(=O)c1ccccc1 (stereo not drawn),0.701,
Cc1cc(C(=O)OCC(=O)Nc2nnc(C(C)C)s2)c2ccccc2n1,-1.36,
CCOC(=O)C1=C(CSc2nccn2C)NC(=O)NC1c1ccc(OC)cc1 (stereo not drawn),-27.7,
Cc1ccccc1Nc1c([N+](=O)[O-])ccc2nonc12,-9.27,
O=C(COc1cc2oc(=O)c3c(c2cc1Cl)CCC3)NCCCN1CCOCC1,1.09,
CC(=O)CSc1nnc(CSc2ncccn2)n1C1CCCCC1,-0.234,
O=C1/C(=C/c2ccc(F)cc2)SC(=S)N1CCCC(=O)N1CCCCC1CCO (stereo not drawn),,25.9 µM (active)
Cc1cc(Nc2ccc(Br)cc2F)n2ncnc2n1,-29.1,
O=C(O)CN1c2cccc3cccc(c23)S1(=O)=O,-23.5,
Cc1cnc(C)c(-c2cc(F)c3c(c2)CC(CNC(=O)c2cccc(Cn4cccn4)c2)O3)n1 (stereo not drawn),-26.2,
CCCCNC(=O)C1CCC(=O)N1CCc1ccccc1 (stereo not drawn),0.76,
CCC(C)NC(=O)CN(C1CCCCC1)S(C)(=O)=O (stereo not drawn),-11.3,
N#Cc1cccc(NC(=O)CN2CCCCCC2)c1,11.8,
Cc1cc(C)c(OCC(=O)N/N=C/c2ccco2)c(C)c1,,16.4 µM (active)
CCOC(=O)c1c(C)[nH]c(C)c1S(=O)(=O)NCC(=O)NCc1cccc(C)c1,-10.1,
NC(=O)C1CCN(C(=O)c2ccc3c(=O)n(Cc4cccc(Br)c4)c(=S)[nH]c3c2)CC1,-19.8,
COC(=O)c1ccc(C(=O)OC)c(NC(=S)N2CCCCC2)c1,0.473,
Oc1ccc2ccccc2c1N=Nc1nccs1,,0.651 µM (active)
Cc1cccc[n+]1CC(=O)c1ccccc1,0.748,
COc1ccccc1NC(=O)c1cc(N2C(=O)C3C4CCC(C4)C3C2=O)ccc1Cl (stereo not drawn),3.87,
CCOC(=O)C1=CC[C@@H](c2ccncc2)N(S(=O)(=O)c2ccc(C)cc2)C1,,23.1 µM (active)
COC(=O)c1ccc(CSc2nc3cc(Cl)ccc3o2)cc1,-11.2,
Clc1ccc(C[n+]2cc(-c3ccccc3)n3c2CCC3)cc1,,5.17 µM (active)
Cc1ccc(NC(=O)Nc2ccc3oc(C)nc3c2)cc1,-25.8,
CCOC(=O)c1c(-c2ccccc2)oc2ccc(OCC(=O)NN)cc12,1.78,
COCC(C)NC(=O)COc1nncc2ccccc12 (stereo not drawn),-1.48,
CC(=O)NS(=O)(=O)c1ccc2c(c1)Cc1cc(S(=O)(=O)NC(C)=O)ccc1-2,-11,

Compound,"activity change, negative = growth inhibition [%]",Potency
Cc1ccc(NC(=S)NC(=O)c2ccc(-c3ccccc3)cc2)cc1,,4.61 µM (active)
CCOC(=O)c1cc2ccccc2n1CC(=O)c1ccccc1,-24.1,
NS(=O)(=O)c1ccc(CNC(=S)NC(=O)c2ccco2)cc1,-21.3,
CC(OC(=O)CNS(=O)(=O)/C=C/c1ccccc1)C(=O)Nc1ccc(S(=O)(=O)N2CCCC2)cc1 (stereo not drawn),-12.5,
CN(C(=O)COC(=O)Cn1cnc2c1c(=O)n(C)c(=O)n2C)C1(C#N)CCCCC1,0.855,
CCCCc1nn2c(=O)cc(COC(=O)c3ccccc3NC(=O)C(C)(C)C)nc2s1,3.41,
O=C(NCCCc1ccccc1)C1CCC(CNc2c(N3CCCCC3)c(=O)c2=O)CC1 (stereo not drawn),-14.4,
C#CC(C)(CC)NC(=O)Cn1nnc(-c2ccc(OCc3c(F)cccc3Cl)cc2)n1 (stereo not drawn),,18.4 µM (active)
O=C(NC1CCCCC1)C1CCC(CNS(=O)(=O)c2ccccc2)CC1 (stereo not drawn),1.01,
CCN(CCCNC(=O)C1CCN(S(=O)(=O)c2cnc[nH]2)CC1)c1ccccc1,-18.9,
COc1ccc(C2COC(=O)C2=N)c(NC(=O)c2ccccc2)c1 (stereo not drawn),-28.1,
O=C(CN1CCOCC1)N/N=C/c1ccc(-c2ccc(Br)cc2)o1,-29.5,
OC(COc1ccc(Br)cc1)CN1CCCC1 (stereo not drawn),-3.64,
CCCN1C(=O)C(NC(C)=O)c2cc(OC)ccc21 (stereo not drawn),,18.4 µM (active)
CCCN(CC(=O)Nc1ccccc1C)C(=O)c1ccc2[nH]c3c(c2c1)CC(C)CC3 (stereo not drawn),,20.6 µM (active)
Cc1cc(N/N=C/c2ccccc2F)c2ccccc2n1,-12.4,
O=C(NCCCCO)C(F)(F)C(F)(F)C(F)(F)C(=O)NCCCCO,4.75,
CN(CC(=O)Nc1cccc(F)c1)C(=O)C1CSC2(C)CCC(=O)N12 (stereo not drawn),-3.64,
Cc1ccc(NC(=S)NC(=O)/C=C/c2ccc(Cl)cc2)cc1,-25.3,
O=C(CNC(=O)c1ccccc1F)c1ccc(Br)cc1,8.96,
Cc1nccn1CCCNC(=O)CC1C(=O)NCCN1Cc1ccc(Cl)c(F)c1 (stereo not drawn),-10.3,
COc1ccc(/C=C/C(=O)Nc2cccnc2)cc1OC,-26.5,
O=C(C1=C[C@H](c2coc3ccccc3c2=O)C[C@H](OCc2ccc(CO)cc2)O1)N1CCOCC1,-14.3,
O=C1NC(c2cccc(Cl)c2)Nc2ccccc21 (stereo not drawn),,16.4 µM (active)
Cc1ccnc(NC(=O)CNC(=O)c2ccccc2)c1,5.46,
CCOCCCNC(=O)C(NC(=O)CNC(=O)c1ccccc1)c1ccc(C)cc1 (stereo not drawn),-23.2,
